Max response data for 93 compounds are collected here from PubChem BioAssay AID2314 (National Center for Advancing Translational Sciences (NCATS), 2010).

The campaign covered roughly 300,000 compounds. About 37,000 (12%) were called active. This excerpt belongs to a sample that is enriched for actives. A number with no mark means an inactive call. Cut-off read from the data, not from the text of the source: active = max response mostly above about 13% (no sharp cut-off); inactive = mostly below about 14%.

The assay can be described thus: Cycloheximide Counterscreen for Small Molecule Inhibitors of Shiga Toxin. Note: read at 38.3 µM for the half of the compounds with a filed dose; 0% is about no effect. The settings on record: cell reporter, cycloheximide protein synthesis inhibition counterscreen; stronger effect = higher value.
Turning to `Cc1ccsc1/C=N/n1c(=S)[nH]nc(C)c1=O`, the max response is -1.56%.
Consider `Cc1cc(Nc2ccc(N3CCOCC3)cc2)c2cccc(C)c2n1`, for which the max response is -1.97%.
On to `CC(Sc1nnnn1C)C(=O)NC(=O)NC1CCCCC1` (stereo not drawn), for which the max response was 0.707%.
Take `CCOc1ccc2[nH]c(=O)c(CN(CCCO)S(=O)(=O)c3ccc(F)cc3)cc2c1`: the max response was -6.67%.
In the case of `O=Cc1c(Nc2ccccc2Cl)nc2ccccn2c1=O`, the max response is -2.35%.
Take `CCCc1ccc(-c2csc(NC(=O)Cc3cccs3)n2)cc1`: the max response is 22.9% (active).
Turning to `OCCCN1c2ccccc2Nc2nnc(-c3ccccc3)cc21`, the max response is 36.8% (active).
For `CCCCCc1ccc(-c2ccc(C(=O)O)cc2)nc1`, the max response was 79.8% (active).
As for `CCOCCCNc1c(CC)c(C)c(C#N)c2nc3ccccc3n12`, the figure is -2.64%; as for `O=C(O)c1ccccc1CSc1nc2ccccc2s1`, 34% (active).
In the case of `NC(=O)c1cc(S(=O)(=O)N2CCCC2)ccc1OCc1ccc(F)cc1`, the max response was 8.59%.
As to `CC(C)(C)OC(=O)N1CCC(C(=O)NNC(=O)c2ccc(Cl)cc2Cl)CC1`, the max response is 1.42%.
Take `COc1ccc(S(=O)(=O)NNC(=O)Nc2ccc(C)cc2)c(OC)c1`: the max response is 0.87%.
Take `COC(=O)c1cc2c(ccn2C)n1C`: the max response was -8.1%.
On to `Cc1ccc(N2CC(C(=O)Nc3ccc(S(=O)(=O)N4CCCC4)cc3)CC2=O)cc1C` (stereo not drawn), for which the max response is -2.43%.
With `O=C(Nn1cnnc1)c1cc(Cl)ccc1Cl`, the max response is 1.72%.
`Cc1cc(CO)nn1-c1ccc([N+](=O)[O-])cc1`: the max response was -1.2%.
On to `CCCCSc1nc2ccccc2[nH]1`, for which the max response is 30.4% (active).
As for `CCOC(=O)CSc1nc(N2CCOCC2)c2c(c1C#N)CC(C(C)C)OC2` (stereo not drawn), the figure is -2.94%; as for `COc1cc(/C=C/C(=O)O)cc(S(=O)(=O)Nc2ccccc2C(=O)NCCc2ccccc2)c1OC`, 41.8% (active); as for `Cc1ccc(S(=O)(=O)N(Cc2ccccc2)c2ccccn2)cc1[N+](=O)[O-]`, 2.38%.
Consider `Cc1ccc(-c2csc(NC3OC(=O)c4ccccc43)n2)cc1` (stereo not drawn), for which the max response was 21.8% (active).
For `O=C(Nc1ccc2c(c1)OCO2)c1sc2cc(Cl)ccc2c1Cl`, the max response is 2.36%.
As to `Cc1ccc(-c2ccc(/C=N/NC(=O)CN3CCOCC3)o2)cc1[N+](=O)[O-]`, the max response is 12.3%.
For `CSc1ccccc1N1CCN(CCCCCC(=O)NC2CCCc3ccccc32)CC1` (stereo not drawn), the max response was -7.34%.
As for `CC(C)C[C@H](NC(=O)N1CCn2c1nc1ccccc12)C(=O)NC1CC1`, the figure is -12.6%.
As for `Cc1cc(C)cc(C(=O)NC(CC(N)=O)c2ccc(N3CCC(N4CCCCC4)CC3)c([N+](=O)[O-])c2)c1` (stereo not drawn), the figure is -1.84%; as for `Cc1ccc(C(=O)N/C(=C/c2ccc(-c3cccc([N+](=O)[O-])c3)o2)C(=O)NCCCN(C)C)cc1`, -1.07%; as for `CC(C)N1CCc2c(sc(NC(=O)Cc3ccccc3)c2C#N)C1`, 1.8%.
Regarding `C/C(=N\Nc1ncc(Cl)cc1Cl)c1ccc(S(=O)(=O)NCc2ccco2)cc1`, the max response was 113% (active).
As for `CCO[C@H]1OC(C(=O)N2CCN(Cc3ccccc3)CC2)=C[C@@H](c2cn(C(C)=O)c3ccccc23)[C@@H]1CCCO`, the figure is -1.61%.
For the compound `Cc1ccc(C)c(NC(=S)NNC(=O)c2csc(C)c2)c1`, the max response is 10.1%.
Regarding `COC(=O)c1ccccc1NC(=O)C1CCN(S(=O)(=O)c2cc(OC)ccc2OC)CC1`, the max response was -2.41%.
In the case of `CC(=O)c1ccc2c(ccc3ccccc32)c1`, the max response was 67.2% (active).
On to `O=C(C/C(=N\NC(=O)c1ccccc1Br)C(F)(F)F)c1cccs1`, for which the max response is -1.94%.
With `CCN(CC)C(=O)CN(c1cccc(OC)c1)S(=O)(=O)c1ccc(C)cc1`, the max response was 1.38%.
As for `Cc1ccc(-c2nc(SCC(=O)Nc3ccccc3OC(F)F)c3c(C)c(C(=O)O)sc3n2)cc1`, the figure is -2.74%; as for `CN(C)c1nc(NN)nc(Nc2ccc(F)cc2)n1`, -3.59%.
Consider `Clc1ccccc1CSc1nnc(-c2ccco2)c(-c2ccco2)n1`, for which the max response is 8.29%.
As for `CCc1ccc(-c2cc(C(=O)NN3CCN(C)CC3)c3ccccc3n2)cc1`, the figure is 21.6% (active); as for `O=C(Nc1cccc(F)c1)c1ccc(S(=O)(=O)N2CCCC2)cc1`, -1.88%; as for `CCN(c1cccc(C)c1)S(=O)(=O)c1ccc(-c2coc(C)n2)cc1`, -4.01%.
For the compound `Cc1ccc2c(CSc3nncs3)cc(=O)oc2c1`, the max response was 26.8% (active).
For the compound `Cc1nn(C)cc1C(=O)NNC(=S)Nc1ccc(Cl)cc1`, the max response is -3.2%.
Consider `CSc1nc(C)cc(SC(C(C)=O)C(=O)Nc2ccccc2)n1` (stereo not drawn), for which the max response was 31.9% (active).
As for `Cc1nnc(N/N=C/c2cccs2)[nH]c1=O`, the figure is -2.07%; as for `N#C/C(=C/c1cccc([N+](=O)[O-])c1)c1nnc2n1CCCCC2`, -4.02%; as for `Cc1ccc(C)c(NC(=O)c2ccc3nccnc3c2)c1`, 5.91%.
As for `Cc1ccc(N2CCN(C(=O)c3cccs3)CC2)c(C)c1`, the figure is 1.82%; as for `O=C(CCS(=O)(=O)c1ccccc1)NC1CCCC1`, 49.1% (active); as for `Cc1c(NC(=O)CSCc2ccccc2)cccc1C(=O)O`, 10.7%.
On to `COCn1c(COc2ccccc2)nc2ccccc21`, for which the max response was 36.4% (active).
Turning to `Cn1cccc1-c1nc2ccccc2n1C`, the max response was 18% (active).
Take `Cc1nc(N2CCC(C)CC2)c2c(C)c(C(=O)Nc3cc(F)ccc3C)sc2n1`: the max response is 4.36%.
On to `Cc1onc(NC(=O)c2ccc([N+](=O)[O-])o2)c1Br`, for which the max response was 60.9% (active).
Regarding `Cc1ccc(S(=O)(=O)NCCC(=O)Nc2ccc(C)c(Cl)c2)cc1C`, the max response was -4.03%.
With `COc1cccc(N(CC(=O)Nc2cccc(F)c2)S(C)(=O)=O)c1`, the max response is -5.13%.
For `COc1ccc(N2CCN(C(=O)c3ccccc3NC(=O)C3=C(C)OCCS3)CC2)cc1`, the max response was -5.37%.
As for `O=C(Cn1nc(CNc2ccc(Cl)cc2)[n+]2c1CCCCC2)c1ccc(Cl)cc1`, the max response was 11%.
Take `CC1CC(C)CN(c2ccc(S(=O)(=O)N3CCOCC3)cc2)C1` (stereo not drawn): the max response was 7.13%.
For the compound `S=c1[nH]nc(-c2cc(-c3ccsc3)n[nH]2)n1-c1ccccc1`, the max response was 6.52%.
As to `O=[N+]([O-])c1cccc(C2=NCCS2)c1`, the max response is 7.65%.
For the compound `COc1cc(C(=O)NCc2ccncc2)cc(Br)c1OCc1ccccc1`, the max response was -7.17%.
As for `Cc1ccc(NNC(=O)C2CCC2)cc1C`, the max response was -2.16%.
Take `COc1ccc(-n2ncc3c2CC(C)(C)CC3NC(=O)CCc2c(C)noc2C)cc1` (stereo not drawn): the max response was 1.45%.
As for `Oc1ccccc1N1CCN(c2ncnc3sc(-c4ccccc4)cc23)CC1`, the figure is 9.53%; as for `COc1ccc(OC)c(CNC(=O)Cn2nc(C)c3c(C)n(-c4ccc(C)cc4)nc3c2=O)c1`, 2.16%; as for `CCOC(=O)/C(=N\Nc1cc(Cl)ccc1Cl)N1CCN(C)CC1`, -1.84%.
On to `COCCn1c(N)c(NCc2ccccc2)c(=O)[nH]c1=O`, for which the max response was -1.16%.
In the case of `CCOC(=O)Cn1c(=O)sc2cccc(Cl)c21`, the max response was -1.55%.
Take `O=C(CSc1nc2ncccc2[nH]1)Nc1ccc2c(c1)OCCO2`: the max response was 25.8% (active).
On to `COc1cccc(OC)c1C(=O)Nc1nnc(C(C)C)s1`, for which the max response was -1.98%.
Consider `Cn1ccc(=Nc2ccc(NC(=O)c3ccc(N=c4ccn(C)c5ccc([N+](=O)[O-])cc45)cc3)cc2)cc1`, for which the max response is -1.72%.
Take `Cc1cc(F)ccc1S(=O)(=O)N1CCCOC1CNC(=O)C(=O)NCCC1=CCCCC1` (stereo not drawn): the max response is -4.9%.
As to `CCc1c(O)nc(SCC(=O)N2CCCCC2)n(-c2ccccc2C)c1=O`, the max response was -1.43%.
With `N#Cc1ccsc1NC(=O)CN1CCN(S(=O)(=O)c2cc(Cl)ccc2Cl)CC1`, the max response is -2.08%.
Consider `CN1CCc2ccccc2C1Cc1ccccc1NC(=O)c1sc2ccccc2c1Cl` (stereo not drawn), for which the max response is 5.79%.
On to `O=C(CN1C(=O)NC2(CCCCC2)C1=O)NCCc1c[nH]c2ccccc12`, for which the max response is -0.529%.
Take `CN1CCN(S(=O)(=O)c2ccc(NC(=O)c3ccco3)cc2)CC1`: the max response was 12%.
For the compound `COc1ccc(F)cc1C(=O)C1CCCN(C(=O)CCc2ccccn2)C1` (stereo not drawn), the max response was 7.94%.
Turning to `CCc1ccc(NC(=O)c2ccc(Cn3cc([N+](=O)[O-])cn3)cc2)cc1`, the max response was 26.2% (active).
Take `O=C(CN1C(=O)CSC1=O)N1CCCC(Nc2ccc(F)cc2)C1` (stereo not drawn): the max response is -1.37%.
As to `CCCN1C2CCCC1CC(NC(=O)NC13CC4CC(CC(C4)C1)C3)C2` (stereo not drawn), the max response is 0.762%.
As to `O=c1[nH]c2ccccc2n2c(-c3ccccc3)nnc12`, the max response was -2.01%.
Take `Cn1c(=O)[nH]c(=O)c2c1nc(N1CCN(CCO)CC1)n2CCSc1nc2ccccc2s1`: the max response was -5.89%.
Consider `Nc1nc(NCCCN2CCOCC2)nc(Nc2ccccc2)c1[N+](=O)[O-]`, for which the max response is -2.59%.
Regarding `O=C(c1cccc([N+](=O)[O-])c1)N1CCN(Cc2ccccc2)CC1`, the max response was -6.89%.
With `CCCCCC1CC(COc2ccccc2)OC1=O` (stereo not drawn), the max response was -2.67%.
As for `COCCCNC(=O)/C=C/c1ccc(OCc2c(F)cccc2Cl)cc1`, the figure is -7.84%.
As for `COc1ccc(NC(=O)COc2ccc(C(=O)c3ccc(F)cc3)cc2)cc1S(N)(=O)=O`, the figure is -1.97%.
Take `COCCCn1c(Cc2csc(Nc3cccc(Cl)c3)n2)nnc1SCC(=O)OC1CCCCC1`: the max response was 1.16%.
Take `CSc1ccc(/C=N/N2CCN(Cc3ccccc3Cl)CC2)cc1`: the max response was 16.6% (active).
As for `CCOC(=O)N1CCN(CC(=O)Nc2cc(C)nn2-c2nc3ccccc3s2)CC1`, the figure is 2.1%.
